The record followed here is PubChem BioAssay (NCI).

Where “and” joins values, the source holds several entries; their conditions need not be identical. Equal values may be shown once. Compounds without any hit were thinned out: in the full panel of roughly 83,000, 20% have a hit.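 Plates (96-well) were seeded with cells, treated with compound at one concentration, and incubated for 48 hours before percent growth was determined.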 Values without a mark were called inactive. Calls of active or inactive are those of the source. The calls were made as follows: active = growth percent below 10; inactive = the rest.

Among the test systems are T-47D breast; BT-549 breast; MDA-MB-435 melanoma; SW-620 colon; MCF7 breast; HCT-116 colon; HCC-2998 colon; KM12 colon.
Holding throughout (test): NCI-60 one-dose screen, 48 h (100 = growth as untreated, 0 = no growth, -100 = all killed)
What all share (details): 10 µM unless noted

On to `Cn1cc(-c2nc3c(F)cc4[nH]ncc4c3c3c2CCCC3)c(C(F)F)n1`, for which the growth in the test on T-47D breast is 50.8%; in the test with BT-549 breast, 31.1%; in the test on MDA-MB-435 melanoma, 27.1%; in the test with SW-620 colon it was 56.3%; in the test on MCF7 breast, 46.5%; in the test on HCT-116 colon it was 39.7%. For the same compound, the results for the growth with HCC-2998 colon and with KM12 colon were 90.6% and 23.2%, respectively.
Consider `O=C(NNc1ccccc1)c1ncc[nH]1`, for which the growth in the test with T-47D breast was 43.6%; with BT-549 breast it was 101%; in the test with MDA-MB-435 melanoma, 24.2%; in the test with SW-620 colon it was 60.7%; in the test with MCF7 breast it was 56.5%; in the test on HCT-116 colon it was 64.4%. Also, the growth with HCC-2998 colon was 60.6%; in the test on KM12 colon it was 29.5%.
As to `CC[C@H](C)[C@H](NC(=O)[C@@H](N)CCC(N)=O)C(=O)N[C@@H](Cc1ccc(O)cc1)C(=O)N[C@@H](CCCCN)C(=O)N[C@@H](CCCCN)C(=O)N[C@@H](Cc1ccc(O)cc1)C(=O)N[C@@H](CCCNC(=N)N)C(=O)N[C@H](C(=O)N[C@@H](Cc1c[nH]c2ccccc12)C(=O)N[C@@H](Cc1ccc(O)cc1)C(=O)N[C@@H](CCCNC(=N)N)C(=O)N[C@@H](CCCCN)C(=O)N[C@@H](C)C(=O)N[C@@H](Cc1c[nH]c2ccccc12)C(=O)N[C@@H](CCCCN)C(=O)N[C@H](C(=O)N[C@@H](CC(C)C)C(=O)NCC(=O)N[C@@H](CCCCN)C(=O)N[C@H](C(N)=O)C(C)C)C(C)C)[C@@H](C)O`, the growth was -47% (active) with T-47D breast; 16.3% in the test on BT-549 breast; 17.9% in the test on MDA-MB-435 melanoma; 47.2% in the test on SW-620 colon; -68.3% (active) with MCF7 breast; 28.7% in the test on HCT-116 colon. Moreover, the values for the growth in the test with HCC-2998 colon and in the test with KM12 colon were 87.5% and -33% (active), respectively.
For the compound `CCOC(=O)c1c(-c2ccc(OC)cc2)c(C#N)c2c(C#N)c(N)nn2c1N`, the growth is 12% in the test on T-47D breast; 37% in the test on BT-549 breast; -38.2% (active) with MDA-MB-435 melanoma; 26.9% with SW-620 colon; 13.2% in the test on MCF7 breast; 16% in the test on HCT-116 colon. Also, the results for the growth in the test on HCC-2998 colon and in the test with KM12 colon were 62.9% and 23.6%, respectively.
Consider `C/C(=C(\c1ccc(OCCN2CCOCC2)cc1)c1ccc(OC(=O)C2CCCCC2)cc1)c1ccc(Cl)cc1`, for which the growth in the test on T-47D breast was 66.5%; in the test with BT-549 breast it was 91.3%; in the test on MDA-MB-435 melanoma, 94.4%; in the test with SW-620 colon it was 96.6%; in the test with MCF7 breast, 79.8%; in the test with HCT-116 colon, 78.7%. The growth in the test on HCC-2998 colon is 94.2%; with KM12 colon it was 98.8%.
Consider `O=C(/C=C/c1cccs1)Nc1ncc(Cc2ccc(Cl)c(Cl)c2)s1`, for which the growth is 49% in the test on T-47D breast; 80.9% in the test with BT-549 breast; -23.2% (active) in the test with MDA-MB-435 melanoma; 37.5% with SW-620 colon; 26.8% with MCF7 breast; 45.2% in the test with HCT-116 colon. In addition, the growth with HCC-2998 colon is 53.8%; in the test with KM12 colon, 22%.
`Cc1oc2c(Cc3ccc(NC(=O)c4ccc(Cl)cc4)cc3)ncnc2c1C(=O)NO`: the growth in the test with T-47D breast was 96.8%; in the test with BT-549 breast, 103%; in the test on MDA-MB-435 melanoma, 92.5%; in the test on SW-620 colon, 105%; in the test on MCF7 breast, 91.1%; with HCT-116 colon it was 98%. Moreover, the figures for the growth in the test on HCC-2998 colon and with KM12 colon were 97.9% and 95.9%, respectively.
On to `c1ccc(Cc2cccc[n+]2C(c2ccccc2)c2ccccc2)cc1`, for which the growth was 3.66% (active) with T-47D breast; 29.8% with BT-549 breast; 40% with MDA-MB-435 melanoma; 81.2% in the test with SW-620 colon; 34.6% in the test on MCF7 breast; 49.2% in the test with HCT-116 colon. Moreover, the growth was 40.7% in the test on HCC-2998 colon and 42.4% in the test on KM12 colon.
In the case of `CC1=CC(C)(C)NC(=S)N1c1ccc(Cl)cc1`, the growth in the test on T-47D breast was 92.8% and 87.2%; in the test on BT-549 breast, 99.1% and 110%; in the test on MDA-MB-435 melanoma, 101% and 117%; with SW-620 colon it was 100% and 115%; in the test with MCF7 breast it was 101% and 97.3%; in the test on HCT-116 colon it was 99.6% and 89%. Besides, the growth in the test on HCC-2998 colon is 105% and 100%; with KM12 colon, 101% and 105%.
As for `CC(C)(C)c1cc(C(C)(C)c2ccccc2)cc(Cc2cc(C(C)(C)c3ccccc3)cc(C(C)(C)C)c2O)c1O`, the growth in the test on T-47D breast is 95.3%; in the test with BT-549 breast, 93.1%; in the test with MDA-MB-435 melanoma, 115%; in the test with SW-620 colon, 104%; in the test on MCF7 breast, 94.6%; in the test with HCT-116 colon, 93.1%. Besides, the values for the growth in the test on HCC-2998 colon and with KM12 colon were 107% and 106%, respectively.
As for `COc1cc(CNC(=O)CCCC/C=C/C(C)C)ccc1OCc1cn(-c2ccc([N+](=O)[O-])cc2)nn1`, the growth in the test on T-47D breast was 64%; with BT-549 breast, 80.4%; with MDA-MB-435 melanoma it was 99.7%; in the test with SW-620 colon it was 99.8%; with MCF7 breast it was 83.4%; in the test on HCT-116 colon, 77.2%. The growth in the test with HCC-2998 colon is 108%; with KM12 colon, 90%.
As for `CCN(CC)CC(=O)Nc1ccc2ncnc(Nc3ccc(Oc4cccc(F)c4)c(Cl)c3)c2c1`, the growth in the test on T-47D breast is 54.5%; in the test with BT-549 breast it was 78.5%; in the test on MDA-MB-435 melanoma it was 75%; in the test with SW-620 colon, 67.6%; in the test on MCF7 breast it was 52.9%; in the test with HCT-116 colon it was 64.7%. For the same compound, the results for the growth in the test with HCC-2998 colon and in the test with KM12 colon were 53.1% and 51.5%, respectively.
For the compound `Cc1ccc(NC(=O)N/C(N)=N/c2nc(=O)c3ccccc3s2)cc1`, the growth was 109% with T-47D breast; 86.4% in the test with BT-549 breast; 87.5% with MDA-MB-435 melanoma; 92.7% with SW-620 colon; 84.9% in the test on MCF7 breast; 94.1% in the test on HCT-116 colon. The growth was 102% in the test with HCC-2998 colon and 103% in the test on KM12 colon.
Take `C/C=C(/C)C(=O)O[C@@H]1CC(C)(C)CC2C34OC(=O)[C@@]21CC[C@@]3(C)[C@]1(C)CCC2C(C)(C)C(=O)CC[C@]2(C)C1C[C@@H]4Cl` (some centres not stated): the growth in the test with T-47D breast is 99.1%; with BT-549 breast, 108%; in the test with MDA-MB-435 melanoma it was 102%; in the test on SW-620 colon it was 96.7%; in the test on MCF7 breast, 97.6%; in the test with HCT-116 colon it was 86.2%. In addition, the growth was 102% in the test with HCC-2998 colon and 104% in the test on KM12 colon.
As for `COc1cc(N=Nc2ccc(O)c3ncccc23)c2ncccc2c1`, the growth is 20.2% in the test on T-47D breast; 39% in the test on BT-549 breast; 42.4% with MDA-MB-435 melanoma; 30.5% in the test on SW-620 colon; 27.5% in the test on MCF7 breast; 19.4% in the test with HCT-116 colon. The growth in the test with HCC-2998 colon is 36.3%; in the test on KM12 colon, 28.1%.
On to `Nc1nc2ccccc2c2c(=O)c3ccc(Cl)cc3sc12`, for which the growth is 53.9% with T-47D breast; 94.3% in the test on BT-549 breast; 101% with MDA-MB-435 melanoma; 76% in the test with SW-620 colon; 29.9% in the test on MCF7 breast; 82.1% with HCT-116 colon. In addition, the growth is 114% in the test on HCC-2998 colon and 87.5% with KM12 colon.
Take `COc1ccc2c(c1)c(C(=O)c1nc(-c3cn(C)c4ccccc34)no1)cn2C`: the growth in the test on T-47D breast was 77.5%; in the test with BT-549 breast, 98%; in the test with MDA-MB-435 melanoma it was 76.7%; with SW-620 colon, 87%; in the test with MCF7 breast it was 24%; with HCT-116 colon, 99.5%. Further, the growth with HCC-2998 colon is 95.3%; with KM12 colon, 81%.
For `COc1ccc(C(=O)c2ccc(OC)c(OC)c2OC)cc1`, the growth was 44.5% and 36.2% in the test with T-47D breast; 71.9% and 50% in the test with BT-549 breast; -14.6% (active) and -29.5% (active) with MDA-MB-435 melanoma; 15.6% and 11.8% in the test on SW-620 colon; 25.4% and 16.5% in the test on MCF7 breast; 30.5% and 26.3% in the test with HCT-116 colon. Further, the growth in the test with HCC-2998 colon is 57.3% and 45.6%; in the test on KM12 colon, 29.5% and 24.7%.
In the case of `Cn1cc(-c2csc(-c3c[nH]c4ccc(F)cc34)n2)c2cnccc21`, the growth with T-47D breast was -65% (active); in the test on BT-549 breast, 76.6%; with MDA-MB-435 melanoma, -90.5% (active); in the test with SW-620 colon it was -86.7% (active); with MCF7 breast it was -25.1% (active); in the test on HCT-116 colon, -89.9% (active). For the same compound, the growth with HCC-2998 colon is -54.9% (active); in the test with KM12 colon, -11.8% (active).
